Assay results published in PubChem BioAssay (NCATS).
Records with an inconclusive call do not appear. Where a call stands in place of a potency, no number is given. A number with no mark means an inactive call. The source made the active and inactive calls. The call rests on the fitted dose curve; in most records, active means well fitted curve in the direction sought with a large enough effect; inconclusive means small, poorly fitted or top-dose-only effect, or another doubt; inactive means no such curve, though single readings can be large; an effect the other way counts as inactive or inconclusive.

Columns and labels:
[1] = qHTS of pediatric cancer cell lines to identify multiple opportunities for drug repurposing: Primary screen for SJ-GBM2 cells (AID 1347091); further: potency means the concentration at half of the fitted maximal effect
Summary of the method: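 Eight- or eleven-point concentration series, 48 h treatment at 37 degrees C in growth media; readout CellTiter-Glo luminescence. Potency and efficacy were taken from the concentration-response curves.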

[2] = qHTS of pediatric cancer cell lines to identify multiple opportunities for drug repurposing: Primary screen for A673 cells (AID 1347092); further: nearly all actives have a fitted effect of over 45% in size; further: potency means the concentration at half of the fitted maximal effect
Summary of the method: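 Luminescence from CellTiter-Glo, taken after 15 min at room temperature, served as the proxy for metabolically active cells following 48 h treatment. Both potency and efficacy were taken from curves fitted to the titration data.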

[3] = qHTS of pediatric cancer cell lines to identify multiple opportunities for drug repurposing: Primary screen for BT-37 cells (AID 1347094); further: potency means the concentration at half of the fitted maximal effect; on activity change, negative = cytotoxic: series mostly up to about 57 µM
Summary of the method: (§1)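 ATP-based luminescence (CellTiter-Glo) quantifies viability after a 48-hour exposure. Compounds are dosed across 8 or 11 final concentrations; DMSO and 2.3 µM bortezomib serve as controls.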

[4] = qHTS of pediatric cancer cell lines to identify multiple opportunities for drug repurposing: Primary screen for NB-EBc1 cells (AID 1347095); further: potency means the concentration at half of the fitted maximal effect
Summary of the method: as §1

[5] = qHTS of pediatric cancer cell lines to identify multiple opportunities for drug repurposing: Primary screen for U-2 OS cells (AID 1347096); further: nearly all actives have a fitted effect of over 50% in size
Summary of the method: (§2)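 Cells (500-1,000/well) in growth media were settled 5 h at 37 degrees C, then given compounds for 48 h. Viability was read as CellTiter-Glo luminescence. Primary runs used MIPE at 11 points (0.78 nM-46 µM) and NPC at 8 points (0.59 nM-46 µM); follow-ups used 11 points.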

[6] = qHTS of pediatric cancer cell lines to identify multiple opportunities for drug repurposing: Primary screen for NB1643 cells (AID 1347099); further: nearly all actives have a fitted effect of over 50% in size; further: potency means the concentration at half of the fitted maximal effect
Summary of the method: as §1

[7] = qHTS of pediatric cancer cell lines to identify multiple opportunities for drug repurposing: Primary screen for LAN-5 cells (AID 1347100); further: potency means the concentration at half of the fitted maximal effect
Summary of the method: as §2

[8] = qHTS of pediatric cancer cell lines to identify multiple opportunities for drug repurposing: Primary screen for Rh18 cells (AID 1347102); further: nearly all actives have a fitted effect of over 65% in size; further: potency means the concentration at half of the fitted maximal effect
Summary of the method: as §2

[9] = qHTS of pediatric cancer cell lines to identify multiple opportunities for drug repurposing: Primary screen for OHS-50 cells (AID 1347103); further: nearly all actives have a fitted effect of over 40% in size; further: potency means the concentration at half of the fitted maximal effect
Summary of the method: (§3)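 Cells (500-1,000/well) rested 5 h, then received compounds for 48 h; metabolically active cells were measured by CellTiter-Glo luminescence. Final concentrations spanned up to 46 µM (MIPE, 11-point) or 0.59 nM-46 µM (NPC, 8-point) in primary screens, 11-point in follow-ups.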

[10] = qHTS of pediatric cancer cell lines to identify multiple opportunities for drug repurposing: Primary screen for RD cells (AID 1347104); further: nearly all actives have a fitted effect of over 55% in size; further: potency means the concentration at half of the fitted maximal effect
Summary of the method: as §1

[11] = qHTS of pediatric cancer cell lines to identify multiple opportunities for drug repurposing: Primary screen for MG 63 (6-TG R) cells (AID 1347105); further: nearly all actives have a fitted effect of over 50% in size; further: potency means the concentration at half of the fitted maximal effect
Summary of the method: as §1

[12] = qHTS of pediatric cancer cell lines to identify multiple opportunities for drug repurposing: Primary screen for control Hh wild type fibroblast cells (AID 1347106);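 further: series mostly up to about 46 µM; a drop in luminescence marks cytotoxicity and a rise apparent proliferation; nearly all actives have a fitted effect of over 55% in size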
Summary of the method: as §2

[13] = qHTS of pediatric cancer cell lines to identify multiple opportunities for drug repurposing: Primary screen for Rh30 cells (AID 1347107); further: nearly all actives have a fitted effect of over 75% in size; further: potency means the concentration at half of the fitted maximal effect; on activity change, negative = cytotoxic: series mostly up to about 46 µM
Summary of the method: as §2

[14] = qHTS of pediatric cancer cell lines to identify multiple opportunities for drug repurposing: Primary screen for Rh41 cells (AID 1347108); further: nearly all actives have a fitted effect of over 70% in size; further: potency means the concentration at half of the fitted maximal effect;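 on activity change, negative = cytotoxic: series mostly up to about 46 µM; luminescence drop marks cytotoxic hits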
Summary of the method: as §1

[15] = qHTS of pediatric cancer cell lines to identify multiple opportunities for drug repurposing: Primary screen for Saos-2 cells (AID 1347097); further: nearly all actives have a fitted effect of over 40% in size; further: potency means the concentration at half of the fitted maximal effect
Summary of the method: as §1

[16] = qHTS of pediatric cancer cell lines to identify multiple opportunities for drug repurposing: Primary screen for BT-12 cells (AID 1347101); further: nearly all actives have a fitted effect of over 25% in size; further: potency means the concentration at half of the fitted maximal effect
Summary of the method: as §3

[17] = qHTS of pediatric cancer cell lines to identify multiple opportunities for drug repurposing: Primary screen for SK-N-SH cells (AID 1347098); further: nearly all actives have a fitted effect of over 65% in size; further: potency means the concentration at half of the fitted maximal effect;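 on activity change, negative = cytotoxic: DMSO served as neutral control and bortezomib at 2.3 µM as positive control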
Summary of the method: as §3

[18] = qHTS of pediatric cancer cell lines to identify multiple opportunities for drug repurposing: Primary screen for SK-N-MC cells (AID 1347093); further: potency means the concentration at half of the fitted maximal effect; on activity change, negative = cytotoxic: series mostly up to about 46 µM
Summary of the method: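 Metabolically active cells were quantified by ATP-dependent luminescence (CellTiter-Glo, 15 min at room temperature) following 48 h treatment. Cells had been plated at 500-1,000 per well and settled for 5 h beforehand.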

[19] = qHTS of pediatric cancer cell lines to identify multiple opportunities for drug repurposing: Confirmatory screen for NB1643 cells (AID 1347109); further: potency means the concentration at half of the fitted maximal effect; nearly all actives have a fitted effect of over 45% in size
Summary of the method: as §2

[20] = qHTS of pediatric cancer cell lines to identify multiple opportunities for drug repurposing: Confirmatory screen for A673 cells (AID 1347110);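 further: potency means the concentration at half of the fitted maximal effect; cells exposed to compound for 48 h before the viability read; nearly all actives have a fitted effect of over 65% in size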
Summary of the method: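 qHTS titration format: primary MIPE 0.78 nM-46 µM (11 pts), NPC 0.59 nM-46 µM; confirmation 11 pts. 48 h, CTG luminescence.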

O=C(O)CCCCCC(=O)NN=C1CCCC1
Potency [1]: inactive | Potency [2]: inactive | Potency [3]: inactive | Potency [4]: inactive | Potency [5]: inactive | Potency [6]: inactive | Potency [7]: inactive | Potency [8]: inactive | Potency [9]: inactive | Potency [10]: inactive | Potency [11]: inactive | Potency [12]: inactive | Potency [13]: inactive | Potency [14]: inactive

CON=C(C(=O)N[C@@H]1C(=O)N2C(C(=O)O)=C(Cn3ccc(=N)n3CCO)CS[C@H]12)c1csc(N)n1
Potency [1]: inactive | Potency [2]: inactive | Potency [3]: inactive | Potency [4]: inactive | Potency [5]: inactive | Potency [15]: inactive | Potency [7]: inactive | Potency [16]: inactive | Potency [9]: inactive | Potency [10]: inactive | Potency [12]: inactive | Potency [13]: inactive | Potency [14]: inactive

NC(=O)c1ncn([C@@H]2O[C@H](CO)[C@@H](O)[C@@H]2O)c1N
Potency [1]: inactive | Potency [2]: inactive | Potency [3]: inactive | Potency [4]: inactive | Potency [17]: inactive | Potency [6]: inactive | Potency [7]: inactive | Potency [16]: inactive | Potency [8]: inactive | Potency [9]: inactive | Potency [10]: inactive | Potency [11]: inactive | Potency [12]: inactive | Potency [13]: inactive | Potency [14]: inactive

C#C[C@]1(O)CC[C@@H]2[C@@H]3CCC4=CC(=O)CC[C@@H]4[C@H]3CC[C@@]21CC
Potency [1]: inactive | Potency [2]: inactive | Potency [3]: inactive | Potency [4]: inactive | Potency [5]: inactive | Potency [6]: inactive | Potency [7]: inactive | Potency [8]: inactive | Potency [10]: inactive | Potency [12]: inactive

CN(C)c1ccc2cc(C(=O)N[C@@H](CCCN=C(N)CCl)C(=O)NCc3ccccc3)ccc2c1
Potency [1]: 20.9 µM (active) | Potency [2]: 0.469 µM (active) | Potency [18]: 3.32 µM (active) | Potency [15]: 14.8 µM (active) | Potency [17]: 21.5 µM (active) | Potency [6]: 14.8 µM (active) | Potency [7]: 1.05 µM (active) | Potency [16]: 24.3 µM (active) | Potency [8]: 20.9 µM (active) | Potency [9]: 4.85 µM (active) | Potency [10]: 13.2 µM (active) | Potency [12]: inactive | Potency [13]: 4.69 µM (active) | Potency [14]: 14.8 µM (active)

O=C(C[C@@H]1CC=CCCC(=O)O[C@H](c2ccccc2)CNC1=O)NCc1ccc(Cl)cc1
Potency [1]: inactive | Potency [2]: inactive | Potency [3]: inactive | Potency [4]: inactive | Potency [5]: inactive | Potency [15]: inactive | Potency [17]: inactive | Potency [6]: inactive | Potency [7]: inactive | Potency [16]: inactive | Potency [8]: inactive | Potency [9]: inactive | Potency [12]: inactive | Potency [13]: inactive | Potency [14]: inactive

CC[C@H](CC[C@@H](C)[C@H]1CC[C@H]2[C@@H]3CC=C4C[C@@H](O)CC[C@]4(C)[C@@H]3CC[C@]12C)C(C)C
Potency [1]: inactive | Potency [2]: inactive | Potency [3]: inactive | Potency [4]: inactive | Potency [5]: inactive | Potency [7]: inactive | Potency [16]: inactive | Potency [9]: inactive | Potency [10]: inactive | Potency [11]: inactive | Potency [12]: inactive | Potency [13]: inactive

CN(C)CC(=O)N1CCC(c2ccc(NC(=O)c3ncc(C#N)[nH]3)c(C3=CCCCC3)c2)CC1
Potency [1]: 18.7 µM (active) | Potency [2]: 18.7 µM (active) | Potency [18]: 1.66 µM (active) | Potency [15]: 18.7 µM (active) | Potency [17]: 1.21 µM (active) | Potency [6]: 18.7 µM (active) | Potency [7]: 16.6 µM (active) | Potency [16]: 30.6 µM (active) | Potency [8]: 23.5 µM (active) | Potency [9]: 13.7 µM (active) | Potency [10]: 18.7 µM (active) | Potency [12]: inactive

Cc1ccc([N+](=O)[O-])cc1S(=O)(=O)N(C)N=Cc1cnc2ccc(Br)cn12
Potency [1]: 0.118 µM (active) | Potency [2]: 0.0074 µM (active) | Potency [3]: 38.5 nM (active) | Potency [4]: 0.935 µM (active) | Potency [15]: 0.187 µM (active) | Potency [17]: 0.0108 µM (active) | Potency [6]: 0.0042 µM (active) | Potency [7]: 0.0083 µM (active) | Potency [16]: 0.0343 µM (active) | Potency [8]: 0.148 µM (active) | Potency [9]: 0.0306 µM (active) | Potency [11]: 18.7 µM (active) | Potency [12]: inactive | Potency [13]: inactive | Potency [14]: 0.0662 µM (active) | Potency [19]: 165 nM (active) | Potency [20]: 293 nM (active)

C#C[C@]1(O)CC[C@@H]2[C@@H]3CCc4cc(O)ccc4[C@H]3CC[C@@]21C
Potency [1]: 18.7 µM (active) | Potency [2]: 14.8 µM (active) | Potency [18]: 11.8 µM (active) | Potency [4]: 13.2 µM (active) | Potency [17]: 24.1 µM (active) | Potency [6]: 20.9 µM (active) | Potency [9]: 30.6 µM (active) | Potency [10]: 18.7 µM (active) | Potency [11]: 23.5 µM (active) | Potency [12]: inactive | Potency [14]: 23.5 µM (active)

O=[N+]([O-])c1cn2c(n1)OC[C@@H](OCc1ccc(OC(F)(F)F)cc1)C2
Potency [1]: inactive | Potency [18]: inactive | Potency [3]: inactive | Potency [4]: inactive | Potency [5]: inactive | Potency [15]: inactive | Potency [6]: inactive | Potency [7]: inactive | Potency [10]: inactive | Potency [11]: inactive | Potency [12]: inactive | Potency [13]: inactive

CC(C)(C)[C@H](NC(=O)c1ccc(N)c(Cl)c1)C(=O)N1CCC[C@@H]1C(=O)N[C@H](C#N)CC(=O)O
activity change, negative = cytotoxic [1]: 0.43% [at 4.84 µM] | Potency [18]: 0.235 µM (active) | activity change, negative = cytotoxic [3]: -11.4% [at 6.03 µM] | activity change, negative = cytotoxic [4]: 14.9% [at 4.84 µM] | activity change, negative = cytotoxic [5]: 9.94% [at 4.84 µM] | activity change, negative = cytotoxic [17]: 23.1% [at 6 µM] | Potency [6]: 1.05 µM (active) | activity change, negative = cytotoxic [7]: 8.05% [at 4.84 µM] | activity change, negative = cytotoxic [16]: 15.5% [at 6.03 µM] | activity change, negative = cytotoxic [8]: 0.535% [at 4.84 µM] | activity change, negative = cytotoxic [9]: -19.6% [at 6.18 µM] | activity change, negative = cytotoxic [12]: -7.94% [at 4.84 µM] | activity change, negative = cytotoxic [13]: 14.6% [at 4.84 µM]

Cc1ccccc1C(=O)Nc1ccc(C(=O)N2CCCC(O)c3cc(Cl)ccc32)c(C)c1 (stereo unspecified)
Potency [1]: inactive | Potency [18]: inactive | Potency [3]: inactive | Potency [4]: inactive | Potency [5]: inactive | Potency [17]: inactive | Potency [6]: inactive | Potency [7]: inactive | Potency [16]: inactive | Potency [8]: inactive | Potency [9]: inactive | Potency [12]: inactive | Potency [13]: inactive
